Results from PubChem BioAssay (NCI).
Compounds without any hit were thinned out: in the full panel of roughly 83,000, 20% have a hit.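 Note: values are percent growth. 100 is the growth of untreated cells, values between 100 and 0 indicate rising inhibition; between -100 and 0 indicates cell death.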 Calls of active or inactive are those of the source. How the source made its calls: active means growth percent below 10; inactive means the rest.

These compounds were tested on HL-60(TB) leukemia (assay: NCI-60 one-dose screen, 48 h (100 = growth as untreated, 0 = no growth, -100 = all killed)). Details: 10 µM unless noted.
With O=C1C[C@H](c2ccccc2)[C@H](c2ccccc2)C1 the growth was 88.1% (inactive).
For COC(=O)[C@@H](C)CNS(=O)(=O)N(c1cc(C(F)(F)F)cc(C(F)(F)F)c1)C1CCN(Cc2ccc(F)cc2)CC1, the growth was 31.3% (inactive).
For CCCCCCCCO, the growth was 93.8% (inactive).
With CC(C)c1c(C(=O)c2ccccc2)c(-c2ccccc2)c(-c2ccc(F)cc2)n1CC[C@@H](O)C[C@@H](O)CC(=O)O the growth was 74% (inactive).
With C[C@]12CCc3c(ccc4cc(O)ccc34)[C@@H]1C[C@H](O)[C@@H]2O the growth was 132% (inactive).
With COc1ccc(C(=O)c2cc3c(N)c(C(=O)Nc4ccc(C)cc4)sc3nc2C)cc1 the growth was 7.74% (active).
COc1cc2cc(Oc3ccc(NC(=O)c4ccccc4)cc3)c(C)nc2cc1OC was tested, and the growth was 100% (inactive).
For CS(=O)(=O)c1ccc(Cl)c([N+](=O)[O-])c1, the growth was 14% (inactive).
With C=CC(=O)NCCOc1cccc(Nc2cc(NCCCNC(=O)C3CCC3)c(Br)cn2)c1 the growth was -55% (active).
With CC(=O)c1cc(C(=O)c2ccc3c(c2)Sc2ccccc2N3)c2c(C)cc(C)cn12 the growth was -12.6% (active).
For C=C1C(=O)O[C@H]2[C@H]1CC/C(CNC(=O)/C=C/c1ccc(Cl)cc1Cl)=C\CC[C@@]1(C)O[C@@H]21, the growth was -27.4% (active).
For CC(=O)c1ccc(Nc2nc(Cl)nc(Oc3c(Cl)cccc3Cl)n2)cc1, the growth was 97.8% (inactive).
With Oc1ccc(N=Cc2ccc(OCc3ccccc3)cc2)cc1 the growth was 104% (inactive).
Cn1cc(-c2csc(-c3cn(CCN)c4ccc(Br)cc34)n2)c2cccnc21 was tested, and the growth was 41% (inactive).
In the case of Cc1ccc2nc(-c3ccc(-n4on4-c4ccc(/C=C/c5ccc(-n6on6-c6ccc(-c7nc8ccc(C)cc8s7)cc6)cc5S(=O)(=O)O)c(S(=O)(=O)O)c4)cc3)sc2c1, the growth is reported as 101% (inactive).
COc1ccc(Cn2cc(COc3ccc4c5ccnc(C)c5n(CCCc5ccccc5)c4c3)nn2)cc1 was tested, and the growth was -55.7% (active).
With CC1=C(C(=O)Nc2ccc(F)cc2)C(c2ccc(Cl)cc2)C2=C(CC(C)(C)CC2=O)N1 (stereo not given) the growth was 104% (inactive).
Cc1ccc2c(-c3nnc(N)s3)cc(=O)oc2c1C was tested, and the growth was 100% (inactive).
With CC1=NN(c2cccc(S(N)(=O)=O)c2)C(=O)C1 the growth was 124% (inactive).
In the case of O=C1N=c2ccccc2=C1c1sc(=Nc2ccccc2)n(Nc2ccccc2)c1O, the growth is reported as 97.5% (inactive).
In the case of COc1cc(/C=C2\C(=O)Nc3ccc(Br)cc32)cc(OC)c1OC, the growth is reported as 73.5% (inactive).
With CC[C@]12C=CCN3CC[C@@]4(c5ccc(OC)cc5N(C)[C@H]4[C@@](O)(C(=O)OC)[C@@H]1OC(=O)CCC[P+](c1ccccc1)(c1ccccc1)c1ccccc1)[C@@H]32 the growth was -53.1% (active).
In the case of COc1cc(/C=C/C(=O)c2c(C)nc3ccccc3c2C)ccc1OCCCCOc1cc2c(cc1OC)C(=O)N1CCC[C@H]1C=N2, the growth is reported as -34.1% (active).
COP(=O)(OC)/C(=N\NS(=O)(=O)c1ccc(C)cc1)c1ccccc1 was tested, and the growth was 100% (inactive).
With CCCOC(=O)Nc1nc2ccc(SCC(C)C)cc2s1 the growth was 15.9% (inactive).
In the case of COc1ccc(/C=C(/C(=O)N2CCN(c3ccccc3)CC2)c2cc(OC)c(OC)c(OC)c2)cc1O, the growth is reported as -34.5% (active).
For Clc1ccc(/C=C/c2ccccn2)c(Cl)c1, the growth was 86% (inactive).
For CC(C)(CCc1ccccn1)C(=O)CCCc1ccccn1, the growth was 103% (inactive).
For C=CCC(=O)N[C@H](/C=C/C(=O)O)Cc1ccc(-c2cc(Cl)cc(Cl)c2)cc1, the growth was 101% (inactive).
With c1coc([C@@H]2C[C@@H]3Cc4ccc5ccccc5c4N2O3)c1 the growth was 100% (inactive).
O=C1C2=C(Nc3cc([N+](=O)[O-])ccc3N2)OC1c1c2ccccc2cc2ccccc12 (stereo not given) was tested, and the growth was 14.2% (inactive).
In the case of Cc1cc(Nc2ccc(C(=O)N3CCCC3)cc2)nc(NCCCNc2ccnc3cc(Cl)ccc23)n1, the growth is reported as 84.4% (inactive).
For CCOC(=O)NNc1[nH]c(-c2ccc(OC)cc2)cc1C#N, the growth was -42.4% (active).
O=c1[nH]nc(-c2ccc(Br)cc2)c2sc(NC(=S)Nc3ccc(Cl)cc3)nc12 was tested, and the growth was 94.2% (inactive).
In the case of COc1ccc(C2CC(=O)c3c(O)cc(OC4OC(COC5OC(C)C(O)C(O)C5O)C(O)C(O)C4O)cc3O2)cc1O (stereo not given), the growth is reported as 131% (inactive).
CCCC[N+]1(C)CCN=C1Cc1ccccc1 (stereo not given) was tested, and the growth was 88.9% (inactive).
In the case of COc1cc(NCC(C)(O)CN(CC(C)C)CC(C)C)c2nc(C)ccc2c1 (stereo not given), the growth is reported as 71.4% (inactive).
With O=C(Nc1ccc([N+](=O)[O-])cc1)C(=O)Nc1ccc([N+](=O)[O-])cc1 the growth was 118% (inactive).
In the case of CCCNc1nc(N(C)O)nc(N(C)O)n1, the growth is reported as 3.47% (active).
For CC1=CC(=O)C(C(C)C)=CC1=Nc1cc(Br)c(O)c(Br)c1, the growth was -9.85% (active).
